# Laboratory results published in PubChem BioAssay (NCATS).
# Inconclusive results are not listed. Where a call stands in place of a potency, no number is given. Values without a mark were called inactive. Active and inactive are the calls of the source. Calls come from the whole dose curve; as a rule, active = well fitted curve in the direction sought with a large enough effect; inconclusive = small, poorly fitted or top-dose-only effect, or another doubt; inactive = no such curve, though single readings can be large; an effect the other way counts as inactive or inconclusive.
# Assays:
# [1] = target: Protein phosphatase 1D (Homo sapiens) (UniProt O15297); assay: RapidFire Mass Spectrometry qHTS Assay for Modulators of WT P53-Induced Phosphatase 1 (WIP1) (AID 1347424);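 note: amount of dephosphorylated VEPPL-S-QETFS peptide product formed by WIP1; series mostly up to about 63 µM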
# Protein phosphatase 1D (Homo sapiens), sequence (O15297 whole entry, looked up): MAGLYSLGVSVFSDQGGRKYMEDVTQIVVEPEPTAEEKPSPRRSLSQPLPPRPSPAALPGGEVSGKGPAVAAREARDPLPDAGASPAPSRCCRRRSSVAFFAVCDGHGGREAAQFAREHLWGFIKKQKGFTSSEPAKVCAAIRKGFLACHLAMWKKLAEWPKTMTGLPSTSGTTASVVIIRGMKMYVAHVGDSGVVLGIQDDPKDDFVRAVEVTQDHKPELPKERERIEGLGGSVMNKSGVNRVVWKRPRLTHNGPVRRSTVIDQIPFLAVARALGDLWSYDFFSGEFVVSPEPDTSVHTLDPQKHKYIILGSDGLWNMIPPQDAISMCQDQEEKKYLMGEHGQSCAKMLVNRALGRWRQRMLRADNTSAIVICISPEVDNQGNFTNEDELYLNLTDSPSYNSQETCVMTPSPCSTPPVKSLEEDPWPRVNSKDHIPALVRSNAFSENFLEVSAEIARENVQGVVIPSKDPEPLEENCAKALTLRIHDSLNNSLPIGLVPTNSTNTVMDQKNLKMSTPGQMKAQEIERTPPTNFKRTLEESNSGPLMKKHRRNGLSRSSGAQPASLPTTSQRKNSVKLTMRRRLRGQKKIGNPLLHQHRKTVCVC
# Method in brief: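 10 nM WIP1 + cpd, 1 h RT; + 2 uM VEPPL-pS-QETFS, 5 min RT; stop 0.5% formic acid; labelled product standard 1 uM; RapidFire MS. Buffer 50 mM Tris pH 7.5, 30 mM MgCl2, 1 mM TCEP.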
# [2] = target: Protein phosphatase 1D (Homo sapiens) (UniProt O15297); assay: Rhodamine-PBP qHTS Assay for Modulators of WT P53-Induced Phosphatase 1 (WIP1) (AID 1347425)
# Method in brief: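 Read-out: Rhodamine-PBP fluorescence (ex 525/em 598 nm) for released Pi, read each minute for 11 min after adding 10 uM VEPPL-pS-QETFS; signal taken as f1 minus pre-substrate f0. Enzyme 5 nM WIP1 with 1 hr room-temperature compound preincubation.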
# [3] = Primary qHTS for inhibitors of La Crosse Virus (LACV) - induced cell death in SH-SY5Y cells (AID 1508616);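 note: top concentration of the series differs between compounds; higher means more rescue of cells from virus-induced death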
# Method in brief: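 Protection against LACV-induced cell death is scored in SH-SY5Y cells exposed to compounds and virus (0.01 MOI) for 6 days. Data normalized to virus-infected DMSO wells and virus-free DMSO wells.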
# [4] = target: Calcium and integrin-binding protein 1 (Homo sapiens) (UniProt Q99828); assay: Primary qHTS for Identification of Calcium Integrin Binding Protein 1 (CIB1) Competitor (AID 1508620); note: potency is the fitted concentration of half-maximal effect;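 for activity change, negative = inhibition: GST tagged CIB1 binding a fluorescein labelled alphaIIb integrin peptide tracer; top concentration of the series differs between compounds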
# Calcium and integrin-binding protein 1 (Homo sapiens), sequence (Q99828 whole entry, looked up): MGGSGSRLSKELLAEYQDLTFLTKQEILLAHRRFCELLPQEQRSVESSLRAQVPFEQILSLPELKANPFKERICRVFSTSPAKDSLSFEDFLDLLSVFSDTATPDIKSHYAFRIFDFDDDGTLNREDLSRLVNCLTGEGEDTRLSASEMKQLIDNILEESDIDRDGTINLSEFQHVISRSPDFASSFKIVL
# Method in brief: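 CIB1-GST (1 uM final) and compound incubated 15 min at room temperature before adding FITC-alphaIIb peptide tracer (100 nM final). Competition for binding read by fluorescence polarization (ex 480, em 540) after another 15 min at room temperature.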
# [5] = target: Calcium and integrin-binding protein 1 (Homo sapiens) (UniProt Q99828); assay: Confirmatory qHTS for Identification of Calcium Integrin Binding Protein 1 (CIB1) Competitor (AID 1508617); note: nearly all actives have a fitted effect of over 65% in size; note: potency is the fitted concentration of half-maximal effect
# Method in brief: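 Fluorescence polarization competition: CIB1-GST (1 uM final) in 5 mM HEPES pH 7.4, 125 mM NaCl, 5 mM CaCl2, 0.01% Tween20 preincubated 15 min RT with compound (up to 114 uM), then FITC-alphaIIb peptide (100 nM) added, 15 min RT.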
structure (smiles),measurement,setting,value
NC[C@H]1O[C@H](O[C@H]2[C@H](O)[C@@H](O[C@H]3O[C@H](CO)[C@@H](O)[C@H](N)[C@H]3O)[C@H](N)C[C@@H]2N)[C@H](N)[C@@H](O)[C@@H]1O,Potency,[1],inactive
same,outcome,[2],inactive
same,Potency,[3],inactive
same,Potency,[4],inactive
C[n+]1c2cc(N)ccc2cc2ccc(N)cc21 (tested in a mixture with another compound),Potency,[1],inactive
same,outcome,[2],inactive
same,Potency,[3],inactive
COC(=O)[C@@H]1CC2=CC(=O)CC[C@]2(C)[C@@]23O[C@@H]2C[C@@]2(C)[C@@H](CC[C@@]24CCC(=O)O4)[C@H]13,Potency,[1],inactive
same,outcome,[2],inactive
same,Potency,[3],inactive
same,Potency,[4],inactive
CC(=O)CC(c1ccc([N+](=O)[O-])cc1)c1c(O)c2ccccc2oc1=O (centres undefined),Potency,[1],inactive
same,outcome,[2],inactive
same,Potency,[3],inactive
same,Potency,[4],inactive
CCOC(=O)COc1ccc2c(C)c(CCN(CC)CC)c(=O)oc2c1Cl,Potency,[1],inactive
same,outcome,[2],inactive
same,Potency,[3],inactive
same,Potency,[4],inactive
CCOc1ccc(Cc2nccc3cc(OCC)c(OCC)cc23)cc1OCC,Potency,[1],inactive
same,outcome,[2],inactive
same,Potency,[3],inactive
Cc1ccnc(NS(=O)(=O)c2ccc(N)cc2)n1,Potency,[1],inactive
same,outcome,[2],inactive
same,Potency,[3],inactive
CCOc1ccc2nc3cc(N)ccc3c(N)c2c1,Potency,[1],inactive
same,outcome,[2],inactive
same,Potency,[3],inactive
same,Potency,[5],25.1 µM (active)
same,Potency,[4],44.7 µM (active)
COc1ccc(/C=C/C(=O)c2ccc(OC)cc2OC)cc1,Potency,[1],inactive
same,outcome,[2],inactive
same,Potency,[3],inactive
same,Potency,[4],inactive
COC1=CC(=O)C[C@@H](C)[C@]12Oc1c(Cl)c(OC)cc(OC)c1C2=O,Potency,[1],inactive
same,outcome,[2],inactive
same,Potency,[3],inactive
same,Potency,[4],inactive
c1ccc(CNCCNCc2ccccc2)cc1,Potency,[1],inactive
same,outcome,[2],inactive
same,Potency,[3],inactive
O=C1OCCN1/N=C/c1ccc([N+](=O)[O-])o1,Potency,[1],inactive
same,outcome,[2],inactive
same,Potency,[3],inactive
same,Potency,[4],inactive
CC1(C)OC[C@@H](COC(=O)CCc2ccc(OC[C@@H](O)CNCCNC(=O)N3CCOCC3)cc2)O1,Potency,[1],inactive
same,outcome,[2],inactive
same,Potency,[3],inactive
same,Potency,[4],inactive
CC(C)(C)NC(=O)[C@@H]1CN(Cc2cccnc2)CCN1C[C@@H](O)C[C@@H](Cc1ccccc1)C(=O)N[C@H]1c2ccccc2C[C@H]1O,Potency,[1],inactive
same,outcome,[2],inactive
same,Potency,[3],inactive
same,Potency,[4],inactive
O=C(O)CCCCC(=O)O,Potency,[1],inactive
same,outcome,[2],inactive
same,Potency,[3],inactive
CC(=O)OCC(=O)[C@@]12N=C(C)O[C@@H]1C[C@H]1[C@@H]3CCC4=CC(=O)C=C[C@]4(C)[C@H]3[C@@H](O)C[C@@]12C,Potency,[1],inactive
same,outcome,[2],inactive
same,Potency,[3],inactive
same,Potency,[4],inactive
Nc1ccn([C@@H]2O[C@H](CO)[C@@H](O)C2(F)F)c(=O)n1,Potency,[1],inactive
same,outcome,[2],inactive
same,Potency,[3],inactive
same,Potency,[4],inactive
CC(=O)OCC(=O)[C@@]12OC(C)(C)O[C@@H]1C[C@H]1[C@@H]3C[C@H](F)C4=CC(=O)C=C[C@]4(C)[C@@]3(F)[C@@H](O)C[C@@]12C,Potency,[1],inactive
same,outcome,[2],inactive
same,Potency,[3],inactive
same,Potency,[4],inactive
NC[C@H]1O[C@H](O[C@H]2[C@H](O[C@@H]3O[C@H](CO)[C@@H](O)[C@H]3O)C(O)[C@H](N)C[C@@H]2N)[C@H](N)[C@@H](O)[C@@H]1O (some centres undefined),"activity change, negative = inhibition",[1],6.77% [at 12.6 µM]
same,"activity change, negative = inhibition",[2],17.3% [at 11.5 µM]
same,activity change,[3],-8.96% [at 0.858 µM]
CCCSS/C(CCO)=C(\C)N(C=O)Cc1cnc(C)nc1N,Potency,[1],inactive
same,outcome,[2],inactive
same,Potency,[3],inactive
same,Potency,[4],inactive
O=S1(=O)c2cccc3cccc(c23)N1CCCN1CCN(c2ccc(F)cc2)CC1,Potency,[1],inactive
same,outcome,[2],inactive
same,Potency,[3],inactive
same,Potency,[4],inactive
CCCCCCCCCCCCCCNCCO,Potency,[1],inactive
same,outcome,[2],inactive
same,Potency,[3],inactive
C[C@H]1[C@H](NC(=O)/C(=N/OC(C)(C)C(=O)O)c2csc(N)n2)C(=O)N1S(=O)(=O)O (stereo in doubt),Potency,[1],inactive
same,outcome,[2],inactive
same,Potency,[3],inactive
CC(C)n1nc(-c2cc3cc(O)ccc3[nH]2)c2c(N)ncnc21,Potency,[1],inactive
same,outcome,[2],inactive
same,Potency,[3],inactive
same,Potency,[4],inactive
CCOC(=O)/C=C(C)/C=C/C=C(C)/C=C/c1c(C)cc(OC)c(C)c1C,Potency,[1],inactive
same,outcome,[2],inactive
same,Potency,[3],inactive
same,Potency,[4],inactive
Cc1c(C)n(Cc2ccccc2)c2ccc(C(=O)OCCN(C)C)cc12,Potency,[1],inactive
same,outcome,[2],inactive
same,Potency,[3],inactive
NC(=O)c1cc[n+](CC2=C(C(=O)[O-])N3C(=O)[C@@H](NC(=O)Cc4cccs4)[C@H]3SC2)cc1,Potency,[1],inactive
same,outcome,[2],inactive
same,Potency,[3],inactive
same,Potency,[4],inactive
CCCCCCCCCCCCCCCC[N+](C)(C)CCN(Cc1ccc(OC)cc1)c1ncccn1,Potency,[1],inactive
same,outcome,[2],inactive
same,Potency,[3],inactive
same,Potency,[5],inactive
COc1c2occc2c(OC)c2c(=O)cc(C)oc12,Potency,[1],inactive
same,outcome,[2],inactive
same,Potency,[3],inactive
same,Potency,[4],inactive
CCCCOc1ccc(C(=O)CCN2CCCCC2)cc1,Potency,[1],inactive
same,outcome,[2],inactive
same,Potency,[3],inactive
same,Potency,[4],inactive
O=c1[nH]c(=O)n([C@H]2CCCO2)cc1F,Potency,[1],inactive
same,outcome,[2],inactive
same,Potency,[3],inactive
same,Potency,[4],inactive
CCCCCCCCCCCCCCCC[N+](C)(C)CC,Potency,[1],inactive
same,outcome,[2],inactive
same,Potency,[3],inactive
